Measurements from PMC4336329 (PLoS ONE, 2015).
In all, about 310,000 compounds went through this assay and about 2,200 (0.71%) showed an effect of 50% or more. The effect is printed as a negative number. The full list was thinned out, with strong results kept by preference.

Biological target: human ether-à-go-go-related gene (hERG) potassium channel (human, UniProt Q12809)
Test: primary screen, population patch clamp on CHO cells stably expressing hERG; higher = less effect of the substance
Description: Briefly, Chinese hamster ovary (CHO) cells stably expressing the hERG channel were dislodged from tissue culture flasks and dispensed into PPC plates. […] During the recording, background leak currents were estimated by a 100 ms step to -80 mV from an initial holding potential of -70 mV and subtracted from the subsequent current measurement. The campaign was conducted in two phases using slight differences in recording protocol. In the first phase, the initial voltage pulse used a 100 ms step to -30 mV from a holding potential of -70 mV, a 2 s conditioning step to +25 mV, and a 2 s test step to -30 mV. During the second phase of the screen, the potential during the conditioning step was raised to +45 mV. In both phases of the campaign, a secondary voltage pulse was applied using the same parameters as the second phase initial pulse. The initial and secondary pulses were applied in the absence of compound, and upon application of 1 μM and 10 μM test concentrations. Small molecule effects on hERG current density were quantified by […].

human ether-à-go-go-related gene (hERG) potassium channel, sequence (Q12809 whole entry, looked up): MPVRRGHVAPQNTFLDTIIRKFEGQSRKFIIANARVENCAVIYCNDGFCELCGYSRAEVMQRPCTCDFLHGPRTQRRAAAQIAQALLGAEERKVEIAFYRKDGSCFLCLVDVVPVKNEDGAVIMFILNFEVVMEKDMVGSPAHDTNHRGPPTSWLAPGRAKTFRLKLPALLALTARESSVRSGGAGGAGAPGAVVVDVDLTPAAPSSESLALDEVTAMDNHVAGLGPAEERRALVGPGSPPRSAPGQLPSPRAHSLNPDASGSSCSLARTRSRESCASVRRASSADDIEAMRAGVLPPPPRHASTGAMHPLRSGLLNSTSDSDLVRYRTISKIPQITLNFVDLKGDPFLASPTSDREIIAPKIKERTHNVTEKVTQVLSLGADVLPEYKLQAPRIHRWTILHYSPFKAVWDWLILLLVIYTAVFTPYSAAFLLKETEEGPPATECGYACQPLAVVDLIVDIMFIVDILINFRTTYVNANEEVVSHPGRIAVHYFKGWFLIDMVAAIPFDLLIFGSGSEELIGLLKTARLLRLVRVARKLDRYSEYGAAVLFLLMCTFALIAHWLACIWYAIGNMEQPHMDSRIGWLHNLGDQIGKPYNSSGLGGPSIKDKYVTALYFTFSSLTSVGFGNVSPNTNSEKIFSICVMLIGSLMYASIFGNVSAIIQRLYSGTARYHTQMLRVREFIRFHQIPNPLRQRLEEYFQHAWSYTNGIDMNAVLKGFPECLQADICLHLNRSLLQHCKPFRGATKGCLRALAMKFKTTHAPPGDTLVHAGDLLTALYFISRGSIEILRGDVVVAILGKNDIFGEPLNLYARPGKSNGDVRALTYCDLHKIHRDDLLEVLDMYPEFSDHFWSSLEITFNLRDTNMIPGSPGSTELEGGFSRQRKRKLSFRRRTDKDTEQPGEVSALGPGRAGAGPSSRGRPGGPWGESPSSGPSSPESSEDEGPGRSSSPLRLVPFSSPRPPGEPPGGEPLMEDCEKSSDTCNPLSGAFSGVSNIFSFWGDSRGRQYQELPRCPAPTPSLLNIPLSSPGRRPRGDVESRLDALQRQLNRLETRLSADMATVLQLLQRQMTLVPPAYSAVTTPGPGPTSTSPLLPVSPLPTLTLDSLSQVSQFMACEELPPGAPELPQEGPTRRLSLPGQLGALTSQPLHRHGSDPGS

Row | SMILES | hERG current change (%, negative = inhibition) at 1uM
1 | C/C(N)=C(/C#N)C(=O)CSc1nc2ccc(C)cc2[nH]1 | 11%
2 | COc1ccc(C[C@@H]2CN3C(=NC[C@@H]3Cc3ccc(O)cc3)N2C[C@H](C)NC(=O)CCC2CCCCC2)cc1 | -64.6%
3 | O=C(C[n+]1ccc(C(=O)N/N=C/c2ccc(Br)cc2)cc1)c1ccccc1.[Br-] | -32.5%
4 | Cc1ccccc1NC(=O)C1CCN(c2cc(-c3ccccc3)nc3ncnn23)CC1 | 5.72%
5 | CCOC(=O)C1CCCN(Cc2nc(N)nc(Nc3ccccc3OC)n2)C1 (stereo not drawn) | -53.2%
6 | CCN(CC)S(=O)(=O)c1ccc(N/N=C/c2cc(OC)c(OC)cc2OC)nc1 | 17.4%
7 | CCCC(c1nnnn1C(C)(C)CC)N1CCN(C2CCCC2)CC1.Cl (stereo not drawn) | -17.8%
8 | O=C(NCCCN1CCOCC1)c1ccc(N2CCCC2)c([N+](=O)[O-])c1 | 4.41%
9 | COc1ccc(Cn2c(=N)c(C(=O)NC3CCCCC3)cc3c(=O)n4ccccc4nc32)cc1 | -5.89%
10 | O=C(N/C(=C/c1cccs1)C(=O)N1CCOCC1)c1cccs1 | 8.07%
11 | Cc1ccc(NC(=O)/C(C#N)=C/c2ccsc2)c(C)c1 | 15.6%
12 | CN(C)c1ccc(C2CC(=O)C=C(Nc3ccccc3N)C2)cc1 (stereo not drawn) | 13.8%
13 | COC(=O)c1[nH]c2ccc(Cl)cc2c1NC(=O)CCN1CCOCC1 | 9.37%
14 | Cc1cccc(NC(=O)Cn2c(=O)n(Cc3ccco3)c(=N)c3c4c(sc32)COC(C)(C)C4)c1 | 3%
15 | COc1ccc(C[C@H]2CN3C(=NC[C@@H]3Cc3ccc(O)cc3)N2CCNC(=O)c2ccc(C)c(Br)c2)cc1 | -18.4%
16 | COc1ccc(CN(C)CC(=O)Nc2cccc(S(=O)(=O)N(C)c3ccccc3)c2)c(OC)c1 | -25%
17 | Br.COc1ccc(C(=O)Cn2c(=N)n(C)c3ccccc32)cc1 | -9.98%
18 | CC(C)[C@@H]1NC(=O)c2cc([N+](=O)[O-])cc(I)c2NCCC[C@@H](C(N)=O)NC(=O)[C@H](CO)NC1=O | 8.46%
19 | O=C(CSc1nc2ccccc2c(=O)n1Cc1ccco1)N1CCN(c2ccccc2)CC1 | -83.6%
20 | CCN1CCN(C(=O)c2cc3cc([N+](=O)[O-])ccc3oc2=O)CC1 | -1.11%
21 | Cc1ccc2nc(-c3ccccn3)oc2c1 | 12.6%

Row | SMILES | hERG current change (%, negative = inhibition) at 1uM
22 | Cc1cccc(NC(=O)CSCc2nc3c(nnn3Cc3ccc(F)cc3)c(=O)[nH]2)c1C | 8.63%
23 | CN(C)CCCn1cnc2c(c1=N)C(c1ccccc1)c1ccc3ccccc3c1O2 (stereo not drawn) | -61.9%
24 | CCCCCCCCCCCCCCCC[n+]1cccc2ccccc21.[I-] | -23%
25 | Cc1ccc(C)c(N(C(=O)CNC(=O)c2ccco2)C(C(=O)NC2CCCCC2)c2ccncc2)c1 (stereo not drawn) | 7.2%
26 | Cn1cccc1C(=O)NC1CCCCC1 | 5.24%
27 | OCCC1CN(Cc2ccc3nsnc3c2)CCN1CCc1ccccc1 (stereo not drawn) | -73.7%
28 | Cc1ccccc1CN1CCN(CC(=O)NC(C)c2ccccc2)CC1 (stereo not drawn) | 3.82%
29 | Cc1ccc(N(CC(O)CN2CCOCC2)S(=O)(=O)c2ccc3ccccc3c2)cc1 (stereo not drawn) | -55.6%
30 | O=C(c1ccco1)N1CCN(C(=O)c2ccc(-c3ccc(Cl)cc3)o2)CC1 | -67.5%
31 | Cc1nc2ccc([N+](=O)[O-])cc2c(=O)n1Cc1ccc(F)cc1 | -9.51%
32 | Cc1ccccc1N1CCN(CCCN2C(=O)CC(=C(c3ccccc3)c3ccccc3)C2=O)CC1 | 3.79%
33 | CSc1ccc(C2CC(=O)Nc3nc(SC)[nH]c(=O)c32)cc1 (stereo not drawn) | 17%
34 | Cc1cc2nnn(-c3nnc(-c4ccccc4)c4ccccc34)c2cc1C | 5.53%
35 | O=c1nc2n(c3ncccc13)CCC2 | 16.1%
36 | Cc1ccc(C2=CC(=O)C[C@H](c3ccc(Cl)cc3)C2)cc1 | 10.4%
37 | C[C@@H](C(=O)Nc1ccc2ccccc2c1)[C@@H]1C[C@@]1(C)[C@@H](NC(=O)OCc1ccccc1)c1ccccc1 | 14.3%
38 | COc1cccc(Nc2ncc(C#N)c(N)n2)c1 | 12.9%
39 | COc1cc(NC(=S)NC(=O)c2ccccc2F)ccc1NC(=O)c1ccco1 | 7.37%
40 | CCN=C1SC(CC(=O)Nc2ccc(C(F)(F)F)cc2)C(=O)N1CC (stereo not drawn) | 1.51%
41 | CCCc1ncc(CN2CCCCC2C(=O)Nc2ccc(Oc3ccccc3)nc2)cn1 (stereo not drawn) | 12.1%
42 | Brc1ccccc1OCCCN1CCCC1.O=C(O)C(=O)O | 8.64%

Row | SMILES | hERG current change (%, negative = inhibition) at 1uM
43 | Nc1c(C(=O)NCCN2CCOCC2)c2nc3ccccc3nc2n1-c1ccccc1 | -3.09%
44 | CCCCc1nc(Cl)c(C#N)c2c1CCCC2 | 5.82%
45 | Cc1cc(C)cc(NC(=O)CCNS(=O)(=O)c2ccc3c(c2)oc(=O)n3C)c1 | 9.33%
46 | CCCCn1c(N)c(C(=O)NCCN2CCOCC2)c2nc3ccccc3nc21 | -21%
47 | CCOc1ccc(NC(=O)C(=O)NCCN2CCN(S(=O)(=O)c3ccc(C)cc3)CC2)cc1 | 11.6%
48 | COc1ccc(N(C(=O)c2ccc(F)cc2)C2=CC3CCC(C2)N3C)cc1.Cl (stereo not drawn) | -50.3%
49 | CCOC(=O)c1cc2c(=O)n3cccc(C)c3nc2n(CC(C)C)c1=NC(=O)c1ccco1 | -64.7%
50 | Cc1cc(C)cc(N2C(=O)CC(c3ccccc3)CC2=O)c1 | 10.3%
51 | COc1ccc(CN(C(=O)CN2C(=O)c3ccccc3S2(=O)=O)C(C(=O)NCC2CCCO2)c2ccncc2)cc1 (stereo not drawn) | 0.0687%
52 | CCOc1ccc(Nc2nc(N)nc(CCl)n2)cc1 | 7.02%
53 | CC(OC(=O)c1ccccc1NCCO)C(=O)Nc1ccc(S(=O)(=O)N2CCOCC2)cc1 (stereo not drawn) | 11.6%
54 | Cn1c(=O)[nH]c(=O)c2c1nc(SCC(N)=O)n2Cc1cccc(Br)c1 | 4.47%
55 | Oc1c(Br)cc(Br)cc1C=Nc1ccc2c(c1)OCCO2 | 12.2%
56 | CC1CCCCN1CCCNC(=O)c1nn(C)c2c1CSc1ccccc1-2 (stereo not drawn) | -23.4%
57 | COc1ccc2c(c1)CCc1c(C(=O)N3CCCCCC3)noc1-2 | -1.37%
58 | O=C(N/C(=C\c1cccc([N+](=O)[O-])c1)C(=O)N1CCOCC1)c1ccc([N+](=O)[O-])cc1 | -2.31%
59 | Cc1nc2sccn2c(=O)c1CCN1CCC(=C(c2ccccc2)c2ccc(F)cc2)CC1 | -78.8%
60 | O=C(O)C(=O)O.O=[N+]([O-])c1ccc(OCCCCN2CCc3ccccc3C2)cc1 | -81.1%
61 | Cc1ccccc1S(=O)Cc1ccc(C(=O)NCCN2CCOCC2)o1 (stereo not drawn) | 25.5%
62 | Cc1ccc(OCC(=O)N2CCC3(CC2)CC(=O)c2ccccc2O3)cc1 | -49%
63 | CCOC(=O)c1ccc(NC(=S)N(Cc2cccnc2)Cc2ccco2)cc1 | 7.3%

Row | SMILES | hERG current change (%, negative = inhibition) at 1uM
64 | COc1ccc(-c2nnc3ccc(SCC(=O)N4CCCCC4)nn23)cc1OC | 6.34%
65 | COC(=O)CN1C(=O)Nc2ccc(Cl)cc2C1c1ccccc1 (stereo not drawn) | 22.6%
66 | Cc1cc(N2CCN(c3ccc([N+](=O)[O-])c4cccnc34)CC2)c2ccccc2n1 | -13.9%
67 | CC(C(=O)N1CCN(c2ccccc2)CC1)c1ccc([N+](=O)[O-])cc1 (stereo not drawn) | -12.2%
68 | COc1ccc(C(=O)OCCc2sc[n+](CC(=O)c3ccccc3)c2C)cc1.[Br-] | 9.69%
69 | COc1cccc(COC(=O)C2CCN(S(=O)(=O)c3ccc(Cl)cc3)CC2)c1OC | 5.7%
70 | COC(=O)[C@H]1C[C@H](C(=O)O)[C@@H](C)C1(C)C | 9.34%
71 | Cc1nnc2ccc(-c3cccc(NC(=O)c4ccc(Cl)nc4)c3)nn12 | -1.98%
72 | CN(C)[C@@H]1CCC[C@H]1OC(=O)C(c1ccccc1)c1ccccc1 | -40.2%
73 | O=C(NCCCN1CCOCC1)c1onc(CSc2ccccc2)c1C(=O)NCCCN1CCOCC1 | 14.7%
74 | CCn1cc(C(=O)NCCCN2CCCC(C)C2)c(=O)c2cc(S(=O)(=O)N3CCOCC3)ccc21 (stereo not drawn) | 16.1%
75 | Cc1sc2ncnc(N3CCOCC3)c2c1C | -5.93%
76 | O=c1c2ccccc2nc(-c2ccccc2)n1-c1nccs1 | 11.6%
77 | N#Cc1ccc(CSc2nnc(-c3ccncc3)n2CCc2ccccc2)cc1 | -78.2%
78 | O=C(c1ccc2c(c1)ncn2C1CCCCC1)N1CCC2(CC1)OCCO2 | 0.618%
79 | CCOC(=O)c1sc2nc(C)nc(NCc3ccc(Cl)cc3)c2c1C | -89.6%
80 | O=C(OCc1cccnc1)C1=Cc2ccccc2OC1 | -73%
81 | O=C(O)c1ccccc1C(=O)O | 4.51%
82 | CCCCn1c(CCNC(=O)CC)nc2ccccc21 | 0.197%
83 | Cc1cc(C)nc(SCc2nnc(SCc3ccc([N+](=O)[O-])cc3)n2Cc2ccco2)n1 | -57.5%
84 | CCCCN1C2CCCC1CC(NC(=O)c1cccc(OC)c1)C2 (stereo not drawn) | -2.96%
